The values that follow come from PubChem BioAssay AID1236 (Emory University Molecular Libraries Screening Center, 2008).

The structures appear in SMILES notation. The whole screen tested about 220,000 compounds, of which about 800 (0.36%) were called active. This is one part of a sample in which actives are shown more often than they occur.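 The calls were made as follows: active = inhibition above about 50% (limit read from the data); inactive = the rest.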

This test has as its system calpain II (m-calpain), Sus scrofa. The test can be described thus: inhibitors of pig calpain II, primary screen, biochemical, fluorogenic peptide substrate, 1536-well (AID 1236). The note with it: purified calpain II, 30 min, at 16 µM, active compounds read high.
`CC(=O)N1C(C)c2ccccc2C(C)(C)CC12CCCCC2` (stereo not given): the inhibition (in general, the relative decrease from the control value, in per cent) was 10.1% (inactive).

`COc1ccc(CN2CCN(Cc3cn(C)nc3-c3ccccc3)CC2CCO)c(C)c1C` (stereo not given): the inhibition was -24.9% (inactive).

For `COc1cc2sc(C)nc2cc1C`, the inhibition is 2.42% (inactive).

With `Oc1c(Br)cc(/C=N/NC(=S)NCC2CCCO2)cc1Br` (stereo not given), the inhibition is -20.7% (inactive).

As to `CCN(CC(=O)NCCc1ccccc1)S(=O)(=O)c1ccccc1`, the inhibition was 13.4% (inactive).

With `CCOc1ccc(/C=N/OCC(=O)NCc2cccs2)cc1`, the inhibition is 3.21% (inactive).

On to `CSCCC(NS(=O)(=O)c1ccc2c(c1)oc(=O)n2C)C(=O)NC1CCCc2ccccc21` (stereo not given), for which the inhibition is 30.2% (inactive).

Consider `Cc1ccc(C)c2c1cc(C)c1nnc(SCC(=O)Nc3cccc(C(=O)O)c3)n12`, for which the inhibition was -13.6% (inactive).

Regarding `CCCOc1ccc(NC(=O)C2OC3OC(C)(C)OC3C3OC(C)(C)OC23)cc1` (stereo not given), the inhibition is -15.2% (inactive).

For the molecule `Cc1cc([N+](=O)[O-])c(-c2ccc(/C=N/n3cnnc3)o2)cc1Cl`, the inhibition is 58.9% (active).

Turning to `COc1ccc(C(=O)O/N=C(\N)Cc2ccc(Cl)cc2Cl)cc1OC`, the inhibition is 11.8% (inactive).

`CC(Sc1nnnn1C1CCCCC1)C(=O)O` (stereo not given): the inhibition is -11.2% (inactive).

With `Cn1c(N)c(C(=O)COC(=O)C23CC4CC(CC(C4)C2)C3)c(=O)n(C)c1=O`, the inhibition is 79.2% (active).

`C/C(=N\NC(=O)CNc1cccc2ccccc12)c1ccc(Br)s1`: the inhibition is 17.6% (inactive).

`Cc1ccc(Cl)cc1-c1ccc(/C=N/n2cnnc2)o1`: the inhibition was 4.96% (inactive).

With `NCCCC[C@@H]1NC(=O)[C@H](CCC(=O)O)NC(=O)c2cc([N+](=O)[O-])cc(I)c2NCC[C@@H](C(N)=O)NC1=O`, the inhibition was -13.1% (inactive).

Turning to `S=c1[nH]nc(Nc2ccccc2)s1`, the inhibition is 31.7% (inactive).

With `Cc1ccc2nc(-c3ccccc3)cc(C(=O)O)c2c1`, the inhibition was -19.3% (inactive).

Regarding `O=C(/C=C/c1ccc(Cl)cc1)N1CCN(c2ccccc2[N+](=O)[O-])CC1`, the inhibition was 37.4% (inactive).

Turning to `COc1ccc(-c2nnc3ccc(SCc4ccccc4)nn23)cc1`, the inhibition is -6.26% (inactive).

On to `Cc1cc(-c2ccc(/C=N/n3cnnc3)o2)c([N+](=O)[O-])cc1C`, for which the inhibition is 34.4% (inactive).

Turning to `CCn1c(/C=C/Nc2ccccc2)[n+](CC)c2ccc(C(=O)OCC(F)(F)F)cc21`, the inhibition was 52% (active).

Regarding `O=c1c2ccccc2c(-c2ccccc2)nn1Cc1ccccc1`, the inhibition was 11.2% (inactive).

Turning to `CC(C)Oc1ccc(CCc2n[nH]c(=S)n2Cc2ccccc2)cc1`, the inhibition is 53.5% (active).

As for `CC1=NN(c2ccccc2)C(=O)C1C(=O)c1ccc([N+](=O)[O-])cc1` (stereo not given), the inhibition was 2.01% (inactive).

On to `CC(=O)c1ccc(NC(=O)N[C@@H](Cc2ccccc2)C(=O)O)cc1`, for which the inhibition was 5.25% (inactive).

As to `CC(C)Cc1nnc(NC(=O)CCC(=O)Nc2ccc3cn[nH]c3c2)s1`, the inhibition was -10.5% (inactive).

Take `O=C(CCS(=O)(=O)Cc1ccccc1)Nc1ccc2c(c1)OCCO2`: the inhibition is -23.4% (inactive).

On to `O=c1cc(O)c(-c2cccc(C(F)(F)F)c2)c(Cl)[nH]1`, for which the inhibition is 27.3% (inactive).

`CC1(C)CCSC(/C=C/c2ccccc2)=N1`: the inhibition was -19.7% (inactive).

In the case of `COc1ccccc1N1CCN(C(=O)CSc2ncnc3c2cnn3-c2ccc(C)c(C)c2)CC1`, the inhibition is -19.6% (inactive).

Take `O=C(Nc1ccc(S(=O)(=O)Nc2nccs2)cc1)c1cc(-c2ccncc2)nc2ccccc12`: the inhibition was -37.6% (inactive).

Take `CCOC(=O)c1cc2c(=O)n3ccccc3nc2n(CC(C)C)c1=NC(=O)c1c(-c2c(F)cccc2Cl)noc1C`: the inhibition is -60.6% (inactive).

As for `Cn1c(N)c(C(=O)COC(=O)c2cnc(Cl)c(Cl)c2)c(=O)n(C)c1=O`, the inhibition is 69% (active).

For `C/C(=N/NC(=S)Nc1ccccc1)c1ccc2c(c1)OCO2`, the inhibition is -6.26% (inactive).

Take `CC(O)C(NS(=O)(=O)c1ccc(Cl)cc1)C(=O)OCc1cc([N+](=O)[O-])cc2c1OCOC2` (stereo not given): the inhibition was -6.26% (inactive).

For the molecule `O=C(O)C1=C[C@H](c2cccs2)C[C@H](OCCCCO)O1`, the inhibition was -6.55% (inactive).

Turning to `CCOc1cc(/C=N/NC(=O)OC)ccc1OCCSc1ccc(Cl)cc1`, the inhibition was -7.99% (inactive).

In the case of `Cc1cc(C(=O)CCl)c(C)n1CC1COc2ccccc2O1` (stereo not given), the inhibition was -16.6% (inactive).

Turning to `O=C(Nc1ccccc1Cl)O/N=C(/c1ccccc1)c1ccccn1`, the inhibition is -15.9% (inactive).

Turning to `N#Cc1ccc(N2Cc3ccccc3/C2=N/C(=O)Nc2ccc(Cl)cc2)cc1`, the inhibition is -5.24% (inactive).

`NC(N)=N/N=C/c1ccc(OCc2ccc(Cl)cc2Cl)cc1`: the inhibition was 61.9% (active).

For `Cc1csc(NC(=O)c2ccc(-c3ccc(Cl)cc3Cl)o2)n1`, the inhibition was -95.3% (inactive).

Take `O=C(c1ccccc1)N1CCN(c2ccc([N+](=O)[O-])c(NCc3ccco3)c2)CC1`: the inhibition is 54.3% (active).

As to `Cc1nc(NC2=NC(C(=O)Nc3ccc(Cl)cc3)CC(=O)N2)nc2ccccc12` (stereo not given), the inhibition was 6.9% (inactive).

With `COc1ccccc1NC(=O)c1c(Br)cnn1C`, the inhibition was -19.7% (inactive).

Take `COc1cc(NC(=O)c2ccccc2NS(=O)(=O)c2ccc(Cl)s2)cc(OC)c1`: the inhibition is -32.1% (inactive).

On to `CC(C)CNC(=S)NC(=O)c1ccc(Cl)cc1`, for which the inhibition was 11.4% (inactive).

In the case of `O=C(NCCc1csc(-c2ccccc2)n1)c1ccccc1F`, the inhibition was 18.7% (inactive).

Take `Cn1nc(C(C)(C)C)c(NC(=O)c2sccc2Cl)c1C(C)(C)C`: the inhibition was -8.61% (inactive).

On to `NC(=O)CC[C@@H]1NC(=O)[C@H](CO)NC(=O)c2cc([N+](=O)[O-])cc(I)c2NCC[C@@H](C(N)=O)NC1=O`, for which the inhibition was -33.7% (inactive).

For the molecule `O=C(NC(=S)Nc1ccc(NC(=O)c2cccs2)cc1)c1ccc([N+](=O)[O-])cc1`, the inhibition was 9.92% (inactive).

Turning to `CCS(=O)(=O)c1cc([N+](=O)[O-])c(Sc2ccccc2N)s1`, the inhibition was 3.47% (inactive).

On to `COc1ccc(C)cc1NC(=O)c1ccc(-c2ccc(C(C)=O)cc2)o1`, for which the inhibition is -135% (inactive).

`N#CCCCn1c(O)c(N=NC(=O)C(O)c2ccccc2)c2ccccc21` (stereo not given): the inhibition was -3.6% (inactive).

`CCC/C=C(\CCC)C(NC(=O)Cc1ccccc1)c1ccc(C(=O)OC)cc1` (stereo not given): the inhibition is 3.04% (inactive).

For `CC(C)CNC(=O)CC(c1ccccc1)c1c(O)ccc2ccccc12` (stereo not given), the inhibition is -74.9% (inactive).

As to `C=CCn1c(CCc2ccc(OC(C)C)cc2)n[nH]c1=S`, the inhibition is -15.1% (inactive).

On to `COc1ccc(OC)c2[nH]c(=O)c(CCNC(=O)C(=O)c3c[nH]c4ccccc34)cc12`, for which the inhibition is -38.9% (inactive).

With `Cc1ccc(NN=C2C(=O)OC(C)(C)OC2=O)c(C)c1`, the inhibition is 6.22% (inactive).

For `COC(=O)c1sccc1NC(=O)CC1C(=O)NCCN1C(=O)Nc1ccc(F)cc1F` (stereo not given), the inhibition is -15.5% (inactive).

For `COC(=O)Cn1c(O)c(N=NC(=O)OC)c2ccccc21`, the inhibition was -10.4% (inactive).

With `C=CCNc1nc(Nc2ccc(Cl)cc2)nc(OC)n1`, the inhibition was -20.2% (inactive).

In the case of `COc1ccc(OCC(=O)NNC(=O)c2cccc(C)c2)cc1`, the inhibition was 1.17% (inactive).

Turning to `CCOC(=O)CN(C)S(=O)(=O)c1ccc(-c2cc(C(=O)OC)sc2C(F)(F)F)cc1`, the inhibition is 17.5% (inactive).

As for `Cc1ccnc(NC(=O)Cn2ccc([N+](=O)[O-])n2)c1`, the inhibition is -9.6% (inactive).

With `CCOc1cc(/C=N/O)cc(Br)c1OC`, the inhibition was 2.94% (inactive).

As to `Cc1ccc(N2CCN(C3=NC(=O)/C(=C\c4cccs4)S3)CC2)cc1`, the inhibition is 76.7% (active).

For the molecule `COC/C=C/C1=CC2=CC(=O)C(C)(OC(=O)CCC(=O)OC)C(=O)C2=CO1` (stereo not given), the inhibition was -93.8% (inactive).

Consider `Nc1ccccc1Sc1ccc(C(F)(F)F)cc1[N+](=O)[O-]`, for which the inhibition is 87.2% (active).

Take `O=C(O)CCn1cc(/C=C/C(=O)c2ccc(Cl)cc2)c(-c2cccc(Br)c2)n1`: the inhibition is 31.9% (inactive).

On to `O=P(O)(CP(=O)(c1ccccc1)c1ccccc1)c1ccccc1O`, for which the inhibition is -11.7% (inactive).

For the molecule `O=C(c1ccc2c(c1)OCO2)N1CCN(C(=O)c2ccco2)CC1`, the inhibition is 14.3% (inactive).

For the molecule `O=C(NCCNc1ccc([N+](=O)[O-])cc1)c1cccc2c(Br)cccc12`, the inhibition was -5.43% (inactive).

As for `NC(N)=N/N=C/c1ccc(Cl)c([N+](=O)[O-])c1`, the inhibition is -20% (inactive).

`CCC(C(=O)OCC(=O)Nc1ccccc1-c1ccccc1)c1ccccc1` (stereo not given): the inhibition is 56.9% (active).

`C/C(=N\OCC(=O)O)c1ccc(Cl)cc1`: the inhibition was 25.9% (inactive).

In the case of `Cc1coc2cc3oc(=O)c(CCC(=O)O)c(C)c3cc12`, the inhibition is -98.6% (inactive).

With `CCc1ccc(OCC(=O)OCC(=O)c2c(N)n(C)c(=O)n(C)c2=O)cc1`, the inhibition was 4.26% (inactive).

As to `CC1=NNC(=O)C1CCC(=O)N/N=C\c1cccc(Cl)c1` (stereo not given), the inhibition is -0.56% (inactive).

As to `Oc1c(Cl)cc(Cl)c(Cl)c1Cc1c(O)c(Cl)cc(Cl)c1Cl`, the inhibition is 109% (active).

`COc1ccc(/C=N/NC(=O)c2ccc(Cl)cc2)cc1COC(C)=O`: the inhibition is 38.9% (inactive).

Take `CC(C)C[C@H](NC(=O)[C@@H]1O[C@H]1C(=O)O)C(=O)NCCCCN=C(N)N`: the inhibition is 98.8% (active).

Turning to `O=C1CCN(C(=O)Nc2ccccc2)N1`, the inhibition was 9.94% (inactive).

As for `CSCc1cc(N(C)C)nc(SCc2ccc(Cl)cc2Cl)n1`, the inhibition was 8.94% (inactive).

In the case of `Cn1c(=O)cc(OCC(=O)N2CCN(c3ccccc3F)CC2)c2ccccc21`, the inhibition is -13.2% (inactive).

`CSCc1cc(N2CCOCC2)nc(SCc2ccc(Cl)cc2Cl)n1`: the inhibition was 53.9% (active).

`C=CCn1c(-c2ccc(Cl)cc2)ccc(C#N)c1=O`: the inhibition is -6.13% (inactive).

Turning to `CNc1nc(SC)nc(N(C#N)CC(=O)OC)n1`, the inhibition was -4.33% (inactive).

As for `O=C(CN(c1cccc(Cl)c1)S(=O)(=O)c1ccccc1)NN=C1CCCC1`, the inhibition was -9.25% (inactive).

As to `CCNC(=O)N1c2ccccc2Sc2ccccc21`, the inhibition was -4.08% (inactive).

Regarding `Cc1nc(-c2ccc(Cl)cc2)sc1C(=O)CBr`, the inhibition is 27.7% (inactive).

On to `O=c1cc(CSc2ccc(Cl)cc2)nc(N2CCOCC2)[nH]1`, for which the inhibition is -33.8% (inactive).

Consider `CC(C)(C)c1ccc(CCC2OCC(CN3CCOCC3)O2)cc1` (stereo not given), for which the inhibition was -40.5% (inactive).

In the case of `Cc1ccc(SCC(=O)c2sc(-c3ccccc3)nc2C)cc1`, the inhibition was 66.3% (active).
